# Assay outcomes: PubChem BioAssay, PCMD
# FXIIa inh = blocks human coagulation factor XIIa activity; purified human FXIIa, AMC substrate fluorescence, 2 h; inhibition, % at 10 µM; P00748; hit rate 0.2% among 33,000; in the data active = inhibition above about 30%
# FXIa single inh = inhibitors of human coagulation factor XIa | inhibition, % at 10 µM | P03951 | hit rate 0.3% among 33,000 | purified human FXIa, fluorogenic AMC substrate cleavage;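 active = inhibition above 40% in the primary screen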
# Numbers stand for hits; . = inactive; / = no result given. This is one part of a sample in which hits are shown more often than they occur.
SMILES,FXIIa inh,FXIa single inh
COc1ccc2c(c1)c1ccccc1n2C,.,.
CN1CCN(c2ccccc2NC(=O)COc2ccc(Br)cc2)CC1,.,.
NC(=O)C1=NOC(CNc2ncc(C(F)(F)F)cc2Cl)C1 (stereo not given),.,.
COc1ccc2c(c1)CCc1c(C(=O)Nc3c(C)nn(Cc4ccccc4)c3C)noc1-2,.,.
O=C(Nc1ccc(N2CCN(C(=O)c3ccccc3)CC2)cc1)c1ccc2c(c1)OCO2,/,.
COc1cc2c(cc1NS(=O)(=O)N1CCCCC1)oc1ccccc12,.,.
CCCC1CCc2c(sc(N)c2C(N)=O)C1 (stereo not given),.,52
CCn1c(SCC(=O)Nc2ccc3c(c2)oc2ccccc23)nnc1-c1ccc(N)cc1,.,.
COc1ccccc1NC(=O)Cn1nc(-c2ccc(Cl)cc2)c2ccccc2c1=O,.,.
O=c1[nH]c(=O)n(Cc2ccco2)c2c1C(C(F)(F)F)(C(F)(F)F)N=C(Cc1ccccc1)N2,.,.
CCn1c(SCc2nc3ccccc3[nH]2)nnc1-c1ccc(OC)cc1,.,.
Cc1ccc(-c2n[nH]c(=O)c3ccccc23)cc1S(=O)(=O)NCCO,38,.
